In PubChem BioAssay AID2069 (Sanford-Burnham Center for Chemical Genomics, 2009):
In all, about 1,200 compounds went through this assay and about 210 (18%) were called active. Cut-off read from the data, not from the text of the source: active = inhibition above about 30%; inactive = the rest. The list is a sample of the results.

Test: HTRF signal interference by compounds, confirmation, artefact control for SUMOylation inhibitor project, biochemical, uHTS (AID 2069)
Settings: HTRF interference counterscreen, fluorescence, at 35 µM, stronger effect = higher value

Row | Structure (SMILES) | inhibition
1 | Cc1ccc(O)c(CNc2cccc3cccnc23)c1 | -18.2% (inactive)
2 | CC(C)c1ccc(NC(=S)Nc2cccc3ccccc23)cc1 | -7.9% (inactive)
3 | CCN(CC)CCNS(=O)(=O)c1ccc2c3c(cccc13)C(=O)N2 | 47.2% (active)
4 | COCCN(CCOC)S(=O)(=O)c1ccc(C(=O)Nc2nc3c(s2)CCc2ccccc2-3)cc1 | 36.7% (active)
5 | COc1ccccc1NC(=O)c1sc2ncn(CC(=O)Nc3ccccc3)c(=O)c2c1C | 4.35% (inactive)
6 | C/C(=N\NC(=O)c1cc(O)ccc1O)c1cccc(NC(=O)c2ccc(Cl)cc2)c1 | -7.9% (inactive)
7 | COc1cccc2c(SCC(=O)N/N=C/c3ccc(O)cc3O)cc(C)nc12 | 15.7% (inactive)
8 | NC(=O)c1sc2nc(-c3ccco3)ccc2c1N | 41.8% (active)
9 | COc1ccccc1CNC(=O)COC(=O)c1cc(-c2ccco2)nc2ccccc12 | 12.6% (inactive)
10 | COc1ccc(S(=O)(=O)C(C#N)c2nc3ccccc3nc2N2CCCCC2)cc1 (stereo not given) | -7.95% (inactive)
11 | O=C(NC1(O)C(=O)c2ccccc2C1=O)c1ccccc1 | 57.5% (active)
12 | Cc1ccc(C(=O)c2c3ccc(N)cc3nn2CCC(N)=O)cc1 | 14.2% (inactive)
13 | O=C(Nc1ccc2oc(-c3cccc4ccccc34)nc2c1)c1ncn[nH]1 | 16.2% (inactive)
14 | Cc1ccccc1C(=O)Nc1cccc(C(=O)N/N=C/c2cc(Cl)cc([N+](=O)[O-])c2O)c1 | -53.5% (inactive)
15 | O=C(/C=C/c1ccco1)NC(=S)Nc1ccc(O)c(-c2nc3ccccc3s2)c1 | 9.4% (inactive)
16 | Cc1ccc(Cn2nnnc2CN2CCC(NC(=O)C(C)(C)C)CC2)cc1 | 5.15% (inactive)
17 | COc1ccc(S(=O)(=O)N(C)c2ccc(C(=O)NCc3ccccn3)cc2)cc1 | -4.1% (inactive)
18 | CCC(=O)OCCNc1cc(Sc2nccn2C)c2nonc2c1[N+](=O)[O-] | 8.05% (inactive)
19 | Cc1ccc2c(SCC(=O)NCc3ccco3)nc(-c3ccc(F)cc3)nc2c1 | -4.7% (inactive)
20 | O=C(N/N=C/c1cc(Cl)cc([N+](=O)[O-])c1O)c1ccccc1NS(=O)(=O)c1cccs1 | 39.8% (active)
21 | Nc1ccc(N2CCN(CCCCN3C(=O)C4CCCN4C3=O)CC2)cc1 (stereo not given) | -7% (inactive)
22 | Cc1onc(-c2ccccc2Cl)c1C(=O)NCc1ccco1 | 11.2% (inactive)
23 | Cc1cc(NC(=O)CSc2nnc(Nc3ccccc3C)s2)no1 | -1.2% (inactive)
24 | CC1=NN(c2ccc(F)cc2)C(=O)C1C(c1cccc(O)c1)c1c(C)[nH]n(-c2ccc(F)cc2)c1=O (stereo not given) | -9.8% (inactive)

Row | Structure (SMILES) | inhibition
25 | COc1cc2c(C#N)c(N3CCCCC3)nc(N)c2c(N)n1 | 25.2% (inactive)
26 | N#Cc1c(-c2ccccc2)nc(SCC(=O)N2c3ccccc3Sc3ccccc32)[nH]c1=O | 15.3% (inactive)
27 | CN(C)/C=N/c1nc2nccc(-c3ccc(F)cc3)n2n1 | 37.5% (active)
28 | COc1cc(Br)c(C(=O)c2nccc3cc(OC)c(OC)cc23)cc1OC | 3.15% (inactive)
29 | CCOC(=O)N1CCN(C(=O)c2cccn3c(=O)c4cc(Br)ccc4nc23)CC1 | 49.9% (active)
30 | N#Cc1c(-c2cccc(Br)c2)cc(-c2ccco2)[nH]c1=O | 31.6% (active)
31 | Cc1ccc(NC(=O)Nc2cccn(Cc3c(F)cccc3Cl)c2=O)cc1 | 3.65% (inactive)
32 | COc1cc2c(C#N)c(N3CCCC3)nc(N)c2c(N)n1 | 27.4% (inactive)
33 | CCc1ccc2nc(NC(=O)c3ccc4c(=O)[nH]c(CN5CCOCC5)nc4c3)sc2c1 | 29.9% (inactive)
34 | O=[N+]([O-])c1cc(Cl)cc(/C=N/NC(=S)Nc2ccc(S(=O)(=O)N3CCOCC3)cc2)c1O | 80.5% (active)
35 | CN(C)c1cc(Cl)c2nonc2c1N | 4.85% (inactive)
36 | O=C1/C(=C/c2coc3ccc(O)cc3c2=O)SC(=S)N1c1ccccc1 | 4.9% (inactive)
37 | COc1cc(C)c2c(c1C=O)Oc1c(c(C)c(O)c3c1C(O)OC3=O)OC2=O (stereo not given) | 12.4% (inactive)
38 | CCCCCn1c(NC(=O)c2ccco2)c(S(=O)(=O)c2ccc(C)cc2)c2nc3ccccc3nc21 | 6.85% (inactive)
39 | CCOc1cccc2cc(-c3nnc(NCc4ccco4)s3)c(=O)oc12 | 26.9% (inactive)
40 | O=C(O)c1cc(Cl)c(Cl)cc1C(=O)Nc1cccc2ncccc12 | 2.4% (inactive)
41 | CCOc1ccc(NC(=S)Nc2ccc3nsnc3c2)cc1 | 19.4% (inactive)
42 | O=C1NC(=O)c2cc(NC(=O)C3CCCCC3)ccc21 | 25.4% (inactive)
43 | N#Cc1c(N)n(CCNC(=O)c2ccccc2)c2nc3ccccc3nc12 | 19.1% (inactive)
44 | COc1ccccc1NC(=O)CSc1ccc2nnc(-c3ccccn3)n2n1 | -3.25% (inactive)
45 | Cc1c(N=C2C=CC(=O)c3ccccc32)c(=O)n(-c2ccccc2)n1C | -29.4% (inactive)
46 | CC(C)N1C(=O)CC(Nc2cccc3cccc(N)c23)C1=O (stereo not given) | -13.8% (inactive)
47 | C=CCn1c(NC(=O)c2ccccc2Cl)c(C#N)c2nc3ccccc3nc21 | 28.9% (inactive)
48 | COc1ccccc1-n1cnc2c(c1=O)c1nc3ccccc3nc1n2-c1ccc(C)c(C)c1 | 2% (inactive)

Row | Structure (SMILES) | inhibition
49 | Cc1c(CC(=O)N2CCN(C(=O)C3COc4ccccc4O3)CC2)c(=O)oc2c(C)c(O)ccc12 (stereo not given) | 66.6% (active)
50 | Cc1cc(C(=O)N/N=C/c2ccc(-c3ccc(C)c(Cl)c3)o2)n[nH]1 | 4.9% (inactive)
51 | O=C(N/N=C/c1ccc([N+](=O)[O-])o1)c1cc2c(ccc3ccccc32)o1 | 20.9% (inactive)
52 | Cn1c2ccccc2c2cnn(CC(=O)Nc3ccc(Cl)cc3)c(=O)c21 | 15.8% (inactive)
53 | O=C(CC1Nc2cccc3cccc(c23)NC1=O)Nc1ccccc1 (stereo not given) | -22.9% (inactive)
54 | CCCCCn1c(N)c(C#N)c2nc3ccccc3nc21 | 16.7% (inactive)
55 | COc1ccc2nc(/C(C#N)=C\c3ccc(C(=O)O)cc3)[nH]c2c1 | 47.6% (active)
56 | COc1ccc2c(c1)Cc1sc(NC(=O)c3ccccc3)nc1-2 | 13.9% (inactive)
57 | O=[N+]([O-])c1cc([N+](=O)[O-])c2nonc2c1Nc1ccc(O)cc1 | -10.7% (inactive)
58 | Cc1cccc(NC2=C(NCCO)C(=O)c3ccccc3C2=O)c1 | -25.1% (inactive)
59 | COc1cccc(NC(=O)Nc2nnc(-c3ccccc3SCc3ccccc3)s2)c1 | 2.35% (inactive)
60 | CCOC(=O)N1CCc2c(sc3c2c(=O)n(Cc2ccccc2)c(=O)n3CC(=O)NCCOC)C1 | -6.7% (inactive)
61 | Nc1nnc(-c2cc3c(ccc4ccccc43)oc2=O)s1 | 30.1% (active)
62 | N=c1c(S(=O)(=O)c2ccccc2)cc2c(=O)n3ccccc3nc2n1Cc1ccco1 | 14.8% (inactive)
63 | CCc1ccc(NC(=O)C(CC)Sc2nc3cc4c(cc3c(=O)n2Cc2ccco2)OCO4)cc1 (stereo not given) | 6.65% (inactive)
64 | Cc1ccccc1S(=O)(=O)Nc1nc2ccccc2nc1N1CCc2ccccc2C1 | -3.1% (inactive)
65 | CCCCCCCC(=O)Nc1ccc(C(=O)N/N=C/c2cccc([N+](=O)[O-])c2)cc1 | -8.25% (inactive)
66 | COCCN=c1scc(-c2ccco2)n1/N=C/c1ccc(O)c(O)c1O | -18.7% (inactive)
67 | COc1ccc(-c2nc(SCC(=O)Nc3cc(C)on3)n[nH]2)cc1 | 22.4% (inactive)
68 | Cc1nc2ccccc2c(=O)n1/N=C/c1ccc(O)c(O)c1O | 7.15% (inactive)
69 | CC1=NN(c2ccc(Br)cc2)C(=O)/C1=C/c1cccs1 | -19.8% (inactive)
70 | S=c1[nH]nc(-c2cc(-c3ccccc3)n[nH]2)n1/N=C/c1ccc(Br)s1 | -6.25% (inactive)
71 | Cc1ccc(NC(=O)CSc2nnc(-c3ccco3)c(-c3ccco3)n2)cc1 | 0.35% (inactive)
72 | Nc1cccc2cnccc12 | 3.2% (inactive)

Row | Structure (SMILES) | inhibition
73 | O=C1c2nc3cc(-c4ccco4)[nH]n3c(=O)c2CN1C1CCCCC1 | 29.8% (inactive)
74 | O=c1[nH]c(Nc2ccc(F)cc2)cc2ccccc12 | 29.8% (inactive)
75 | CCOC(=O)C1=C(C)N=c2s/c(=C\c3ccc(OCC(=O)O)cc3)c(=O)n2C1c1ccc(OC(C)C)cc1 (stereo not given) | 12.8% (inactive)
76 | CCc1cc2c(=O)nc3n(c2s1)Cc1ccccc1/C3=C(/O)c1cccc([N+](=O)[O-])c1 | 17% (inactive)
77 | CC(C)N1CCC2(CC1)C(C#N)=C(N)NC(S)=C2C#N | 33.9% (active)
78 | O=C(Nc1ccc(N2C(=O)C3C4C=CC(C4)C3C2=O)cc1)Nc1cccnc1 (stereo not given) | 16.1% (inactive)
79 | O=[N+]([O-])c1ccc(-c2ccc(C=Nc3cccc4ccccc34)o2)cc1 | 11.9% (inactive)
80 | Cc1cc(C)c(S(=O)(=O)NCC23C=CC(O2)C2C(=O)N(c4ccccc4)C(=O)C23)c(C)c1 (stereo not given) | -17.5% (inactive)
81 | COc1cc(/C=C2\C(=O)N(c3ccccc3)N=C2C)ccc1Oc1ccc([N+](=O)[O-])cc1[N+](=O)[O-] | 1.25% (inactive)
82 | O=c1[nH]cc(I)cc1I | -3.65% (inactive)
83 | Cc1cccc(NC(=S)Nc2cccc3ccccc23)c1 | -3.85% (inactive)
84 | COc1ccc2c(c1)c(=O)oc1c(C)c(OCc3ccc(C(=O)O)cc3)ccc12 | 31.4% (active)
85 | COc1cc(/C=C2/C(=O)N(c3ccccc3)N=C2C)ccc1OS(=O)(=O)c1ccccc1 | -23.2% (inactive)
86 | Oc1ccc(C2Nc3cccc4cccc(c34)N2)c(O)c1 | -3.25% (inactive)
87 | CN(C)CCNS(=O)(=O)c1ccc2c3c(cccc13)C(=O)N2 | 60.6% (active)
88 | CCOC(=O)N1CCN(C2=C(NS(=O)(=O)c3ccc(NC(C)=O)cc3)C(=O)c3ccccc3C2=O)CC1 | -27.3% (inactive)
89 | Cn1c(C(=O)NCC2CCCO2)cc2c(=O)n3ccccc3nc21 (stereo not given) | 51% (active)
90 | COc1ccc(C2C3=C(CCCC3=O)Nc3c(-c4ccccc4)c(C)nn32)cc1 (stereo not given) | 46.6% (active)
91 | CC(=O)c1ccc(-c2ccc(/C=C(/Sc3n[nH]c(C)n3)C(=O)O)o2)cc1 | -9.75% (inactive)
92 | O=C1Nc2ccc(C(F)(F)F)cc2N2CCCC12 (stereo not given) | 5.75% (inactive)
93 | O=C1C(NS(=O)(=O)c2cccs2)=C(N2CCN(c3cccc(C(F)(F)F)c3)CC2)C(=O)c2ccccc21 | -7.25% (inactive)
94 | CSCC[C@H](NC(=O)Cc1c(C)c2c(cc(C)c3c(C)c(C)oc32)oc1=O)C(=O)O | 48.5% (active)
95 | Cc1cc(=O)[nH]c(SCC(=O)c2ccc(O)c(O)c2)n1 | 7.45% (inactive)
